Potency and affinity values are given separately.

Our source for the Inhibition values is ChEMBL document CHEMBL4513146, “CO-ADD screening of Karazin Kharkiv National University (Ukraine) compounds”.

Experiment [1] deals with Klebsiella pneumoniae. To be noted: Concentration 32 ug.mL-1;; ASSAY_TEST Inhibition of Bacterial Growth; detection method Absorption (OD600); MEDIA CAMHB; plate type 384well; NBS; CORNING #3640; time 18 hr.
For experiment [2], the system named is Candida albicans. To be noted: Concentration 32 ug.mL-1; ASSAY_TEST Inhibition of Fungal Growth; detection method Absorption (OD530).
Experiment [3] relates to Cryptococcus neoformans. The settings on record: Concentration 32 ug.mL-1; ASSAY_TEST Inhibition of Fungal Growth; detection method Resazurin; Absorption (OD600-OD570); plate type 384well; NBS; CORNING #3640. A general note: The colour change of resazurin is a common sign of viable cells or microbes.

As to `COc1ccccc1-n1ccn2c(SCC#N)nnc2c1=O`, the Inhibition (commonly the change of the read-out against control, counted positive when it falls) in experiment [1] was 22.72%; in experiment [2], 4.95%; in experiment [3], -18.74%.

`COc1ccc(NC(=O)Cn2nc3c4cc(-c5ccc(C)cc5)nn4ccn3c2=O)cc1Cl`: the Inhibition in experiment [1] is listed as -5.12%; in experiment [2], 9.96%; in experiment [3], -15.26%.

Regarding `COc1ccc(NC(=O)c2ccc3nn(CC(=O)Nc4ccccc4C(F)(F)F)c(=O)n3c2)cc1`, the values for the Inhibition in experiment [1], in experiment [2] and in experiment [3] were 0.14%, 5.37% and -8.24%, respectively.

On to `CCOC(=O)c1ccccc1NC(=O)Cn1nc2c(Oc3ccccc3)nccn2c1=O`, for which the figures for the Inhibition in experiment [1], in experiment [2] and in experiment [3] were 14.49%, 0.37% and -11.47%, respectively.

As for `Cc1ccc(C)c(CN(c2ccc(F)c(F)c2)S(=O)(=O)c2cccn3cnnc23)c1`, the Inhibition in experiment [1] is -0.76%; in experiment [2], 1.83%; in experiment [3], -7.27%.

Consider `O=C(Cn1nc2c(N3CCOCC3)nccn2c1=O)NCc1cccs1`, for which the Inhibition in experiment [1] was 15.07%; in experiment [2], 2.44%; in experiment [3], -8.25%.

For `O=S(=O)(c1ccc2nncn2c1)N(Cc1ccc(F)cc1)c1ccc(F)c(F)c1`, the Inhibition in experiment [1] is on record as 5.64%; in experiment [2] it was 2.31%; in experiment [3] it was -6.65%.

In the case of `CCOC(=O)c1ccc(NC(=O)Cn2nc3c(N4CCOCC4)nccn3c2=O)cc1`, the Inhibition in experiment [1] is on record as 11.56%; in experiment [2], 3.03%; in experiment [3], -14.12%.

For the compound `CCCCN(CC)c1ccc2nnc(CCc3nc(-c4ccc(Br)cc4)no3)n2n1`, the Inhibition in experiment [1] was 10.38%; in experiment [2], 6.33%; in experiment [3], -10.77%.

Turning to `COc1ccccc1Cn1c(=O)c2sccc2n2c(=O)n(CC(=O)c3ccc(C)cc3C)nc12`, the Inhibition in experiment [1] is given as 4.01%; in experiment [2] it was 8%; in experiment [3], -26.25%.

`Cc1ccc(-n2ccn3c(=O)n(Cc4ccccc4)nc3c2=O)cc1C`: the figures for the Inhibition in experiment [1], in experiment [2] and in experiment [3] were -0.96%, 0.88% and -10.01%, respectively.

For the compound `CCOC(=O)c1ccccc1NC(=O)Cn1nc2ccc(C(=O)Nc3ccc(OC)cc3)cn2c1=O`, the Inhibition in experiment [1] is given as -1.54%; in experiment [2] it was 25.24%; in experiment [3], -9.29%.

Regarding `COc1ccccc1CNC(=O)Cn1nc2c(SCc3ccc(Cl)cc3)nccn2c1=O`, the Inhibition was 9.05% in experiment [1], 2.3% in experiment [2] and -6.8% in experiment [3].

For the compound `CCOC(=O)c1ccc(NC(=O)CSc2nnc3c4cc(-c5ccc(OC)cc5)nn4ccn23)cc1`, the Inhibition is given as 14.8% in experiment [1], -1.16% in experiment [2] and -22.98% in experiment [3].

For the compound `O=C(CSc1nnc2c(=O)n(-c3ccccc3)ccn12)Nc1ccc2c(c1)OCCO2`, the Inhibition is recorded as 7.64% in experiment [1], 0.98% in experiment [2] and -23.79% in experiment [3].

For `Cc1ccc(-c2cc3c4nn(CC(=O)NCc5ccccc5)c(=O)n4ccn3n2)cc1C`, the figures for the Inhibition in experiment [1], in experiment [2] and in experiment [3] were 9.36%, 4.46% and -12.84%, respectively.

For `O=C(Cn1nc2c(SC3CCCCC3)nccn2c1=O)Nc1ccc(Cl)cc1F`, the Inhibition in experiment [1] is on record as 10.76%; in experiment [2] it was 1.51%; in experiment [3], -29.46%.

On to `CCc1ccccc1Sc1nccn2c(=O)n(CC(=O)Nc3cccc(C)c3)nc12`, for which the results for the Inhibition in experiment [1], in experiment [2] and in experiment [3] were 4.48%, -0.7% and -3.25%, respectively.

Regarding `CCCn1c(=O)c2sccc2n2c(=O)n(CC(=O)c3cccc(OC)c3)nc12`, the Inhibition in experiment [1] is given as 7.12%; in experiment [2] it was 6.53%; in experiment [3], -27.27%.

As to `Cc1cccc(Oc2nc3ccccc3n3c(=O)n(CC(=O)Nc4cccc(C#N)c4)nc23)c1C`, the values for the Inhibition in experiment [1], in experiment [2] and in experiment [3] were 4.26%, 5.6% and -21.56%, respectively.

Regarding `Cc1ccc(Cl)cc1NC(=O)Cn1nc2c3c4c(sc3ncn2c1=O)CCCCC4`, the Inhibition in experiment [1] is reported as 13.99%; in experiment [2] it was 1.16%; in experiment [3] it was -31.5%.

For `COc1ccc(N(Cc2cccc(Cl)c2)S(=O)(=O)c2ccc3nnc(C)n3c2)cc1`, the figures for the Inhibition in experiment [1], in experiment [2] and in experiment [3] were 12.69%, 5% and -5.62%, respectively.

For the compound `CCC(C)NC(=O)Cn1nc2n(CCC(=O)NC3CCCCC3)c(=O)c3ccccc3n2c1=O` (stereo not given), the Inhibition is -2.01% in experiment [1], 3.91% in experiment [2] and -20.86% in experiment [3].

Take `CCc1nnc2c(SCC(=O)Nc3c(C)cc(C)cc3C)nc3ccccc3n12`: the Inhibition in experiment [1] is on record as 8.2%; in experiment [2] it was 1.5%; in experiment [3] it was -17.04%.

With `COc1ccc(C(=O)CSc2nnc3c(=O)n(-c4ccc(F)cc4)ccn23)cc1OC`, the Inhibition was 11.15% in experiment [1], 4.19% in experiment [2] and -8.42% in experiment [3].

As for `O=c1c2sccc2n2c(=O)n(Cc3ccccc3Cl)nc2n1Cc1cccs1`, the Inhibition in experiment [1] is reported as -3.57%; in experiment [2] it was 32.61%; in experiment [3], -5.81%.

Consider `CN(Cc1ccccc1)C(=O)CSc1nnc2c3cc(-c4ccccc4)nn3ccn12`, for which the Inhibition is recorded as -0.25% in experiment [1], 2.03% in experiment [2] and -6.97% in experiment [3].

With `CC(C)(C)OC(=O)CN(c1ccc2c(c1)OCCO2)S(=O)(=O)c1ccc2nncn2c1`, the Inhibition in experiment [1] is recorded as 11.52%; in experiment [2], 1.39%; in experiment [3], -8.21%.

With `COc1ccc(NC(=O)Cn2nc3nc(N4CCOCC4)ccn3c2=O)cc1F`, the Inhibition was 8.85% in experiment [1], 5.37% in experiment [2] and -8.95% in experiment [3].

As to `Cc1cc2nn(CC(=O)Nc3ccccc3C)c(=O)n2c(Nc2ccc(F)c(C)c2)n1`, the Inhibition was 13.6% in experiment [1], 21.67% in experiment [2] and -6.31% in experiment [3].
